About 79,000 compounds went through this panel and 15% of them were active in at least one assay; those are over-represented in the sample as a whole. Calls of active or inactive are those of the source. Cut-off read from the data, not from the text of the source: active = growth inhibition above about 70%; inactive = the rest.
Assay: NCI Yeast Anticancer Drug Screen. Data for the mec2-1 strain (AID 157)
Settings: S. cerevisiae mec2-1 strain, at 50.0 µM (retest, dose inferred, filed as 5.0), stronger effect = higher value
Summary of the method: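 Compounds were applied to mec2-1 yeast cells. Their growth was then compared with that of vehicle-treated cultures to give growth inhibition.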

SMILES	growth inhibition
COc1ccc(/C=C2\SC(=S)N(/C=C/c3nc4ccccc4[nH]c3=O)C2=O)cc1OC	45% (inactive)
N#CN=Nc1cc(Cl)c(N=NC#N)cc1Cl	87% (active)
Cc1ccc(S(=O)(=O)Oc2cc(Cl)c(Cl)cc2Cl)cc1	-17% (inactive)
c1ccc2c(c1)Oc1cccc3cccc-2c13	99% (active)
O=C(c1ccc(Cl)cc1Cl)C(Cl)Cl	82% (active)
CC(C)C1=CCC2C(=C1)CCC1C(C)(C(=O)O)CCCC21C (stereo not given) (tested in a mixture with another compound)	99% (active)
COc1cc(/C=C2\CCc3ccccc3C2=O)cc(OC)c1OC	14% (inactive)
CC(=O)[O][Bi]([c]1ccccc1)[c]1ccccc1	95% (active)
S=C(N/N=C/c1ccccn1)Nc1ccc(Cl)cc1	95% (active)
COc1cc(CC2CC(c3ccc4c(c3)OCO4)OC2=O)cc(OC)c1OC (stereo not given)	11% (inactive)
CNC1C(OC2C(OC3C(O)C(O)C(N=C(N)N)C(O)C3N=C(N)N)OC(C)C2(O)CO)OC(CO)C(O)C1O (stereo not given)	19% (inactive)
NNC(=O)CCc1ccc2ccc3ccccc3c2c1	2% (inactive)
Oc1ccc2ccccc2c1C(c1ccc(Cl)cc1)c1c(O)ccc2ccccc12	99% (active)
CCCCN(CCCC)CCSc1ccc(Cl)cc1	66% (inactive)
CCC(C)COC(=O)c1ccc(N=Cc2ccc(C=Nc3ccc(C(=O)OCC(C)CC)cc3)cc2)cc1 (stereo not given)	13% (inactive)
CC1(C)C(=O)OC(n2cc(F)c(=O)[nH]c2=O)C1=O (stereo not given)	34% (inactive)
O=[N+]([O-])CC(SCc1ccccc1)c1ccc2c(c1)OCO2 (stereo not given)	98% (active)
COc1cc2c(cc1[N+](=O)[O-])C(=O)C(Br)(Br)CCC2	100% (active)
OCC1OC(OCC(O)C(O)C(O)C(/C=N/Nc2ccccc2)=N/Nc2ccccc2)C(O)C(O)C1O (stereo not given)	13% (inactive)
COc1ccc(N=C2C(=O)Nc3ccc(Br)cc32)cc1	61% (inactive)
Cn1c(=O)c2ccccc2c2ccccc21	5% (inactive)
CC[n+]1ccc2c(C)c3[nH]c4ccc(O)cc4c3c(C)c2c1	16% (inactive)
CC(=O)ON1C(=O)c2cccc3cccc(c23)C1=O	97% (active)
COc1ccc2ccc3ccccc3c2c1C=O	50% (inactive)
OC1CCCc2c1cc1ccc3cccc4ccc2c1c34 (stereo not given)	93% (active)

— PubChem BioAssay (NCI)
